Screens deposited in PubChem by National Center for Advancing Translational Sciences (NCATS).
HCMV inh: blocks human cytomegalovirus replication; hit rate 4.5% among 410,000; HFF cells, HCMV-luciferase reporter, 72 h; stronger effect = lower value; activity change, negative = inhibition, % at 57.5 µM; in the data active = activity change below about -60%; inconclusive = no clear call, values can overlap the other calls; inactive = above about -39%
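Screen run at 2 compound doses on HFFs infected with reporter HCMV, MOI 1 PFU/cell. Luciferase activity from cell lysates at 72 h post infection gave inhibition relative to buffer-only and Salinomycin wells.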
Pf growth 48h: inhibits P. falciparum growth in the first generation, 48 h | P. falciparum luciferase growth in erythrocytes, 48 h | Potency, µM (top dose mostly 28.7 µM), without a hit: top-dose activity change, negative = inhibition, usual class: inhibitors | hit rate 5.9% among 310,000 | AID 504832; also: potency is read from the fitted curve at half-maximal effect
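A one-generation exposure of luciferase-tagged malaria parasites in RPMI 1640/Albumax erythrocyte culture, 37 C and 5% CO2. Inhibition is inferred from decreased luminescence after adding detection reagent.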
Lassa entry inh: blocks Lassa virus binding to or entry into cells; Lassa virus pseudotype entry inhibition, cell reporter; Potency, µM (series often up to 37.9 µM), for the others: at the top dose activity change, negative = inhibition, most hits filed as inhibitors; hit rate 1.2% among 300,000; AID 540256; calls by dose curve; tested in HEK293 cells; also: potency is read from the fitted curve at half-maximal effect; nearly all actives have a fitted effect of over 50% in size
HCV inh: blocks hepatitis C virus. Potency, µM (highest dose often 41.8 µM), without a hit: at the highest dose activity change, negative = inhibition, hits mostly inhibitors. AID 651820. Huh7.5.1 HCVcc-Cre infection, luciferase reporter, 44 h. hit rate 3.4% among 340,000; also: potency is read from the fitted curve at half-maximal effect
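Whole-lifecycle infectious HCVcc-Cre system; cells 1,000/well, compound then virus (~0.5 moi) added 4 h after plating, 44 h culture. Luciferase read 15 sec following 15 min substrate incubation, room temp.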
Marburg entry inh: blocks Marburg virus binding to or entry into cells | Marburg virus pseudotyped entry inhibition, cell reporter | Potency, µM (top dose mostly 37.8 µM), inactives show top-dose activity change, negative = inhibition, most hits filed as inhibitors | hit rate 1.8% among 300,000; calls by dose curve; tested in HEK293 cells; also: potency is read from the fitted curve at half-maximal effect
Pf growth 96h: P. falciparum growth inhibition at 96 hour, primary screen for plastid delayed-death inhibitors; P. falciparum luciferase reporter growth, 96 h; Potency, µM (doses to about 28.7 µM), for inactives: at the highest dose activity change, negative = inhibition, hits mostly inhibitors; hit rate 6.9% among 320,000; AID 504834; also: potency is read from the fitted curve at half-maximal effect
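Two-generation exposure (96 h) targets delayed-death phenotype. Reporter parasites carrying integrated firefly luciferase, in red cells at 2% hematocrit and 0.05% parasitemia final, kept at 37 C, 5% CO2; luminescence loss indicates inhibition.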
Active calls of the source: *; ? = inconclusive; · = no result given; [ ] = another dose, or the depositor's remark. Only some compounds are listed: those with a hit (about 14% of all), similar ones and a draw of the others. Unless noted, calls follow the shape of the dose curve; as a rule, active = well fitted inhibition curve with a large enough effect; inconclusive = small, poorly fitted or top-dose-only effect, or another doubt; inactive = no such curve, though single readings can be large or run the other way. % is scaled to controls: 0 for no effect and ±100 for the full control effect.

SMILES	HCMV inh	Pf growth 48h	Lassa entry inh	HCV inh	Marburg entry inh	Pf growth 96h
CC[C@]1(c2ccccc2C)ON(c2ccccc2C(F)(F)F)C1=O	34	2.6µM*	·	0%	·	?
COc1ccc(CNC(=O)C(=O)c2cn(CC(=O)N3CCOCC3)c3ccccc23)cc1	0	34%	·	-3%	·	-2%
O=C(Nc1ccc(Oc2ccc(Cl)cc2)c(Cl)c1)c1cc(I)cc(I)c1O	?	?	·	32µM*	·	?
Cn1nc(C(=O)N2CCN(c3ccccn3)CC2)c2ccccc2c1=O	3	-2%	-2%	-17%	-17%	8%
O=C(Nc1ccccc1Cl)c1cc(C2CCCN(C(=O)C3CCCCC3)C2)on1 (stereo not drawn)	-6	·	·	·	·	·
C=CCn1c(=O)c(C(=O)NCCc2ccc(Cl)cc2)c(O)c2cc(OC)c(OC)cc21	-9	1%	·	-5%	·	5%
COC(C[C@@H]1O[C@@H]1[C@H](O)[C@@H](C)OCc1ccccc1)OC	36	30%	·	23%	·	21%
CC1(C)Cc2c(sc(NC(=O)COc3ccccc3)c2C#N)C(C)(C)N1	14	0%	-9%	13µM*	1%	3%
Cc1ccc2nc(-c3ccncc3)c(NC3CCCCC3)n2c1	-10	0%	2%	?	12%[46.1 µM]	2%
FC(F)(F)c1ccc(/C=N/NC(=S)NC2CCCCC2)cc1	0	?	-18%	7%	-1%	3.3µM*
CCOC(=O)c1c(S(=O)(=O)N2CCC(C(=O)Nc3ccc(OCC)cc3)CC2)c(C)n(C)c1C	-14	·	2%[46.1 µM]	·	·	·
COc1ccc(Cc2noc(CN(C)CCN3CCc4ccccc4C3)n2)cc1OC	-8	-70%	·	-15%	·	7.4µM*
COC(=O)c1cccc(C23CC4(C2)[C@H](CN(Cc2ccc(C(F)(F)F)cc2)[C@@H]4c2ccccc2)C3c2ccc(C(F)(F)F)cc2)c1 (stereo partly drawn)	-94*	10µM*	·	1%[8.37 µM]	·	?
COCCNC(=O)CSCc1c(F)cccc1Cl	26	4%	20%	23%	0%	?
C=CCNC(=O)C1CC1(c1cccc(C)c1)c1cccc(C)c1 (stereo not drawn)	0	·	4%	22%	-25%[46.1 µM]	·
Cc1ccc(-n2c3c(cc(C(=O)Nc4cccc(Cl)c4)c2=O)C(=O)CC(C)(C)C3)cc1	56	·	-28%[46.1 µM]	·	·	·
Cc1cccc(N(CC(N)=O)C2SC(=O)N(Cc3cccc(C(=O)O)c3)C2=O)c1 (stereo not drawn)	2	·	26%[46.1 µM]	·	0%[46.1 µM]	·
CC(c1ccccc1)N1CCc2[nH]c(=S)[nH]c(=O)c2C1 (stereo not drawn)	?	-14%	8%[46.1 µM]	15%	-16%[46.1 µM]	7%
Cc1c(O)ccc2c(CN3CCN(CCO)CC3)cc(=O)oc12	18	-1%	10%	15%	34%	3%
CC(C)(C)[C@H]1C=C(C(=O)N2CCN(Cc3ccc4c(c3)OCO4)CC2)O[C@@H](OCc2ccc(CO)cc2)C1	-23	10µM*	·	-8%	·	?
COc1ccc(C(CNC(=O)c2cc3c(s2)CCC(C)C3)N2CCCC2)cc1 (stereo not drawn)	?	9.3µM*	·	10µM*	·	4.1µM*
O=C(CN(CC1CCCO1)C(=O)CCC(=O)Nc1nccs1)NCC1CCCO1 (stereo not drawn)	21	0%	9%	-1%	?	13µM*
COc1ccc(NC(=O)C(Cl)=C(Cl)Cl)cn1	0	?	?	10µM*	?	?
CC(=O)Nc1cccc(NC(=O)CSc2nn3c(=O)c(C)nnc3s2)c1	71	9.3µM*	·	19%	·	5.2µM*
Cc1ccc(/C=C/c2onc(C)c2S(=O)(=O)N2CCC(C(=O)Nc3ccc(OC(F)(F)F)cc3)CC2)cc1	?	·	1%[46.1 µM]	·	·	·
COc1ccccc1N1CCN(S(=O)(=O)c2ccccc2)CC1	78	?	-1%	6%	-2%	·
CC(C)CC(N)c1csc(NC(=O)Nc2ccccc2C(C)(C)C)n1 (stereo not drawn)	32	·	·	·	·	·
CCO[C@@H]1OC(C(=O)N2CCN(Cc3ccccc3)CC2)=C[C@H](c2csc3ccccc23)[C@H]1CCCO	11	?	·	?	·	6.6µM*
